Each structure is given as a SMILES string. The campaign covered roughly 48,000 compounds. About 13,000 (27%) showed an effect of 50% or more. The list shows a part of the results.

This assay has as its system Wolbachia pipientis. Description: Anti-Wolbachia Cell-Based Screen. It counts as functional. Further details: scale not given: in the data most compounds retested in dose-response had high values. Particulars: 5 µM.
With `COCC1CC2(CCN(Cc3ccc(OC)cc3)CC2)CN1C(C)C.O=C(O)C(F)(F)F.O=C(O)C(F)(F)F` (centres undefined), the “Percent Effect” value is recorded as -13.29%.
Under `O=C(c1cnns1)N1CCN(Cc2ccc(F)cc2Cl)CC1` stands 11.32%; under `Cc1cc(NC(=O)NCCc2ccsc2)n(C)n1`, 2.6%; under `O=C(NCCn1ccnc1)c1ccn(-c2cccc(F)c2)n1`, 3.245%.
Under `Cc1cccc(COc2ccccc2C(=O)N2CCC(C(N)=O)CC2)c1` stands 0.1214%; under `Cc1cccc(C(=O)N2CCn3cc(CNC(=O)CC4CC4)nc3C2)n1`, 2.995%.
`CCCOc1ccc(OCCN2CCOCS2(=O)=O)cc1`: the “Percent Effect” value was -1.298%.
Under `CC1(C(=O)NCc2cccnc2Oc2ccc(F)c(F)c2)CCCNC1` (centres undefined) stands -1.745%; under `Cc1noc(C)c1CCC(=O)Nc1ccn(C)n1`, 102.9%; under `CC(C)c1nc2n(n1)CC(NCc1cc3ccccc3o1)CC2` (centres undefined), -25.06%.
Under `CN(C)[C@@H]1CCN(c2ncc(F)cn2)[C@H]1Cc1cccnc1.O=C(O)C(F)(F)F.O=C(O)C(F)(F)F` stands -4.235%.
Next, `O=C(CCC1CCCCC1)NS(=O)(=O)CC1CC1`: -8.916%; `Cc1ccc(NC2CCN(C(=O)CCc3ccccc3)CC2)nn1`: 109.9%; `CC(=O)N1CCCC(Cc2nccn2C)C1` (centres undefined): 104.6%.
Take `CN1C(=O)CC(C(=O)O)C12CCN(Cc1ccc(Cl)c(Cl)c1)CC2` (centres undefined): the “Percent Effect” value is given as -9.214%.
Next, `CCCc1n[nH]c(C2CN(CCNC3CCCCC3)CCO2)n1` (centres undefined): 8.814%; `O=C(CCc1nc(-c2cccnc2)no1)N(CC1CCOC1)C1CC1` (centres undefined): -0.4889%; `Cc1cc(CC(=O)N(CC2CN(C)CCO2)c2nccs2)no1` (centres undefined): -0.7073%.
Next, `O=C(Cc1ccc(Cl)cc1)N1CCC(O)(C(F)(F)F)C1` (centres undefined): -18.33%.
For `COc1ccc(F)c(CN2CCCC3(CCN(C(=O)CSC)C3)C2)c1` (centres undefined), the “Percent Effect” value is listed as -11.54%.
Under `O=C(O)C(F)(F)F.O=S(=O)(C1CC1)N1CCC2(CN(c3ccccn3)C2)C1` stands 2.12%; under `Cc1nc2c(C#N)cnn2c(C)c1CCC(=O)N(C)C(C)C(C)C` (centres undefined), 7.938%.
As to `NC(=O)[C@H]1CCCN(c2nccc(-c3ccncc3)n2)C1`, the “Percent Effect” value came out at 103.3%.
Next, `CCn1c(CN2CCCC2)nnc1C1CCN(Cc2ccccn2)CC1`: -10.72%; `Cc1nn(C)c(C)c1CN(C)c1nc(C2CCCC2)nc2c1cnn2C`: 74.08%.
Next, `COCCOC[C@]1(CNCc2ccc(F)cc2)C[C@@H](O)[C@@H](O)C1.Cl`: 9.118%; `CNC(=O)[C@H]1C[C@@H]2CN(S(=O)(=O)c3ccccc3)C[C@@H]2N1C(C)=O`: -8.592%.
Under `Cn1cnnc1SCC(=O)N1C[C@H]2CC[C@@H]1CN(Cc1cccnc1)C2` stands -4.246%.
Regarding `CN(CC(=O)NC(C)(C#N)C1CC1)Cc1nc2ccccc2n1C` (centres undefined), the “Percent Effect” value was -1.45%.
Under `NC(=O)NC1CCN(Cc2ccc(Br)c(F)c2)CC1` stands -13.64%.
As to `OC(CNc1ccc(Cl)cn1)CN1CCOCC1` (centres undefined), the “Percent Effect” value is -5.222%.
Turning to `Cc1noc(C)c1CNC(=O)c1cn(CCC2CCCCN2)nn1` (centres undefined), the “Percent Effect” value is given as -0.3777%.
Next, `COc1ccc(Br)cc1CCC(=O)N1CCCC(O)C1` (centres undefined): -4.291%; `CC(C)C1CN(C(=O)Nc2cnn(CC(F)F)c2)CCO1` (centres undefined): 14.22%.
Under `Cc1ncccc1C(=O)NC1CC(=O)N(CC(F)(F)F)C1` (centres undefined) stands -0.2034%; under `O=C(O)C(F)(F)F.O=C(c1ccccn1)N1CCc2ncc(Cn3cccn3)n2CC1`, 108.7%.
Regarding `Cc1ccccc1OCC(O)C(=O)N1CCC2(CC1)CN(C)C(=O)O2` (centres undefined), the “Percent Effect” value is reported as -0.4396%.
Under `c1ncn(CC2CCCCN2Cc2noc(C3CC3)n2)n1` (centres undefined) stands -14.69%; under `N#CC1(C(=O)N2CCN(Cc3cscn3)CC2)CCCC1`, -7.08%; under `Cc1nc(-c2ccc(F)cc2)nc2c1CCN(C(=O)CN(C)C)CC2`, 3.588%.
Next, `CN(Cc1cn2c(n1)CN(C(=O)c1cccn1C)CC2)Cc1ccco1`: 10.07%.
Under `O=C(Nc1cccnc1)[C@H]1C[C@H]2OCC[C@H]2N(C(=O)c2ccsc2)C1.O=C(O)C(F)(F)F` stands -10.81%.
With `Cn1cc(C(=O)N2CCCC(c3ccncc3)C2)cn1` (centres undefined), the “Percent Effect” value stood at 78.37%.
Under `CCc1nnc(CN2CCN(C(C)=O)CC2)o1` stands -9.857%; under `Cc1nc(C)n(CC2CCCCN2Cc2nc3ccccc3o2)n1` (centres undefined), 96.27%.
Under `Nc1ccnn1C1CCN(Cc2ccccc2)C1` (centres undefined) stands -4.351%; under `Cc1cc(C(=O)NCCCn2nccc2C2CC2)c(=O)[nH]c1C`, -16.3%; under `COc1cc(NC(=O)c2nc3ccccc3n(C)c2=O)cc(OC)c1`, 112.5%.
For `Cc1cc(CNCC2(O)CCOCC2)ccc1F`, the “Percent Effect” value amounted to -13.16%.
Regarding `O=C(NCCNc1ncccn1)N1CCc2ccccc2C1`, the “Percent Effect” value came to 8.02%.
Next, `Cc1ccc(Cc2cnc(C3CCNCC3)cn2)cc1.Cl`: 94.42%; `CCCn1nccc1NC(=O)c1ccc(Cl)c(N2CCNC2=O)c1`: -10.44%; `COCCN1CCC(Cc2cncc(-c3ccc(C(=O)O)cc3)n2)CC1`: 112%.
Under `CC(C)(C)OC(=O)N1CCC[C@H](NCC2=CCCOC2)C1` stands -0.302%; under `CC(C)c1nc(-c2cc(C(=O)NCCCO)c3ccccn23)cs1`, -2.585%.
Next, `Fc1ccc(CN2CCC(F)(F)C3(CCN(c4cnccn4)C3)C2)cc1.O=C(O)C(F)(F)F.O=C(O)C(F)(F)F` (centres undefined): 95.57%.
For the compound `Cc1ccc2c(c1)OC(C)CN2C(=O)CCc1cscn1` (centres undefined), the “Percent Effect” value is given as -1.954%.
Under `COCc1cnc2n1CCN(S(=O)(=O)N(C)C)C2C` (centres undefined) stands 6.284%; under `Cc1nn(CC(C)C)c(N(C)C)c1CNCCC(=O)NC(C)C`, -6.967%.
Next, `CC(C)c1cc(NCC2(N(C)C)CCCC2)ncn1`: -5.055%; `Cc1cc(C)nc(NCc2cc3n(n2)CCCN(C(=O)C2CCC2)C3)n1`: 104.2%.
Next, `Cc1cc(NC(=O)N2CCOC(C(N)=O)C2)ccc1Br` (centres undefined): 158.4%; `Cc1ccc(CSCCn2nc3ccccn3c2=O)cc1`: -0.2652%.
Turning to `CC(NC1(CNC(=O)Cn2cccn2)CCOCC1)c1ccccc1` (centres undefined), the “Percent Effect” value is recorded as -4.179%.
Under `Cc1nc(-c2nc(C(=O)N(C)C)c3ccccn23)cn1C(C)C` stands 84.92%.
`CCn1nc(C)c(C(=O)N2C[C@@H](CN(C)C)[C@@H](CO)C2)c1C`: the “Percent Effect” value is given as 106.8%.
Next, `Cc1cc(NC(=O)N2CCC[C@@H]2CO)nn1-c1ccccc1Cl`: -2.328%.
Regarding `CCN1CCN(C(=O)C(C)N2CCN(Cc3nccn3C)CC2)CC1` (centres undefined), the “Percent Effect” value is 0.1033%.
Under `Nc1ncc(C(=O)N2CCCC(N)CC2)c(-c2ccccc2)n1` (centres undefined) stands -5.532%.

(Values after ChEMBL document CHEMBL3988442, “University of Dundee, Small-Polar-MMV Screening Library” (2021).)
